# Screening data: PubChem, National Center for Advancing Translational Sciences (NCATS)
# Only some compounds are listed: those with a hit (about 1.4% of all), similar ones and a draw of the others.
# KCNH2 3.1 block = inhibitors of human KCNH2 3.1 potassium channel isoform | actives 0.95% (n = 340,000) | U2OS KCNH2 3.1, thallium flux FluxOr; hits give low values | activity change, % (tested at about 1.8 µM);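 active = maximum activity change below -70%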;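 note: thallium influx rate constant from kinetic fluorescence after stimulation buffer; % is set by controls: 0 for no effect and ±100 for the full control effect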
#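 Virally transduced U2OS (3.1 isoform, 4 h infection in dark at RT) → overnight 37 C → FluxOr + Red40 in HBSS/HEPES, 45 min → stimulation buffer, 2 min kinetic read → rate constant vs DMSO controls.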
# KCNH2 WT inh = blocks the wildtype human KCNH2 potassium channel; U2OS, BacMam KCNH2, thallium flux FluxOr; hits give low values; Q12809; actives 0.37% (n = 340,000); activity change, % at 1.84 µM;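 active = maximum activity change below -70%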; note: % is set by controls: 0 for no effect and ±100 for the full control effect
# Target sequence (Q12809 whole entry, looked up): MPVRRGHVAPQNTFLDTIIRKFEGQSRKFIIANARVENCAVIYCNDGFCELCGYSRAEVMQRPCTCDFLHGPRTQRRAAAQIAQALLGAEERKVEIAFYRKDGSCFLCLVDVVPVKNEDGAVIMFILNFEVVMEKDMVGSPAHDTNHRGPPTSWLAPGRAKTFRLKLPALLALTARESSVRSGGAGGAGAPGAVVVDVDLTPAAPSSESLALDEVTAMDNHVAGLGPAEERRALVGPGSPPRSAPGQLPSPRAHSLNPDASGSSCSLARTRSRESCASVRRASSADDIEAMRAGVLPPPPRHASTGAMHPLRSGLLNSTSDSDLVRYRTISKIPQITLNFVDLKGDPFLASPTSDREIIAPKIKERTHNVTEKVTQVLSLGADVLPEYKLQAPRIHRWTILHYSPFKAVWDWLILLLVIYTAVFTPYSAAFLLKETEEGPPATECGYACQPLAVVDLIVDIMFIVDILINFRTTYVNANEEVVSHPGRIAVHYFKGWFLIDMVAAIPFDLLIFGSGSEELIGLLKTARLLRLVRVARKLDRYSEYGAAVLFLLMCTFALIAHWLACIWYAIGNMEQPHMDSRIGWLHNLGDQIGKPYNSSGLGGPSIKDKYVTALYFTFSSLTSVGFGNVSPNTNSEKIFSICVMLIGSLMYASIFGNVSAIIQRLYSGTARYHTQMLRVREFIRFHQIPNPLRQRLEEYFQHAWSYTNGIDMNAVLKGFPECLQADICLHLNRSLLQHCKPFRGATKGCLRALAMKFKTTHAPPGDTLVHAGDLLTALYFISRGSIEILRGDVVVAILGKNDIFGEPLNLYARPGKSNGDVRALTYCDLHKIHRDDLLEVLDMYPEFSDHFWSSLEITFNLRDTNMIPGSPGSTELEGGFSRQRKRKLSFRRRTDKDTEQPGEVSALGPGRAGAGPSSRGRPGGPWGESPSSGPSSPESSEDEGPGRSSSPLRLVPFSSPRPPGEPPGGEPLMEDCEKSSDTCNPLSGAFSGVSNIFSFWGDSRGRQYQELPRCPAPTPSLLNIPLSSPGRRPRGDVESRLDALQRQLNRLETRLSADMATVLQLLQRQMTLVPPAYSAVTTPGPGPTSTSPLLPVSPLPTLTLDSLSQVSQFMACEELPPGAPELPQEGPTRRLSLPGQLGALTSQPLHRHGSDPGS
#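 U2OS cells were transduced with wild-type KCNH2 virus (2.03 x 10^8 / mL) for 4 h at room temperature, then cultured overnight at 37 C. Thallium flux was read with FluxOr dye. Rate constants were normalized to DMSO controls.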
# EPAC2 antag = antagonists of human EPAC2; Q8WZA2; EPAC2 GEF exchange of Rap1B-BODIPY-GDP, fluorescence; Potency, µM (titrated, usually from 114 µM), for the others: at the top dose activity, negative = inhibition, actives largely listed as inhibitors; actives 0.18% (n = 360,000); AID 720708; note: potency is the fitted concentration of half-maximal effect; % is set by controls: 0 for no effect and ±100 for the full control effect; nearly all actives have a fitted effect of over 45% in size
# EPAC1 ag = activates human EPAC1 exchange factor; AID 720707; Potency, µM (series often up to 154 µM), inactives show top-dose activation, actives largely listed as activators; EPAC1 agonist qHTS, biochemical assay; response scale: 100% = response to 6.5 mM cAMP; actives 0.073% (n = 360,000); note: potency is the fitted concentration of half-maximal effect; nearly all actives have a fitted effect of over 60% in size
#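 Compounds were pinned as a concentration titration into mixtures of EPAC1 (100 nM), BODIPY-GDP-loaded Rap1B (250 nM) and GDP (50 uM). After 5 min at room temperature, fluorescence was followed for 30 min; activity was scaled to 6.5 mM cAMP.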
# EPAC2 agonist = EPAC2 (human) agonism; EPAC2 activation, biochemical qHTS; response scale: 100% = 6.5 mM cAMP response; Potency, µM (series often up to 154 µM), inactives show at the highest dose activation, usual class: activators; actives 0.079% (n = 360,000); note: potency is the fitted concentration of half-maximal effect; nearly all actives have a fitted effect of over 50% in size
#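 Compounds were titrated in qHTS against a Rap1B-BODIPY-GDP (250 nM) complex with EPAC2 (100 nM) and GDP (50 uM). BODIPY-GDP release tracked at 480/540 nm over 30 min at room temperature, normalized to 6.5 mM cAMP.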
# EPAC1 antagonist = antagonists of human EPAC1. O95398. AID 720709. Potency, µM (top dose mostly 115 µM), for the others: at the top dose activity change, negative = inhibition, actives largely listed as inhibitors. actives 0.14% (n = 360,000). EPAC1 GEF assay, Rap1b-BODIPY-GDP exchange fluorescence;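 note: potency is the fitted concentration of half-maximal effect; plate controls were vehicle for no effect and positive control for full effect; nearly all actives have a fitted effect of over 50% in size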
# * = called active by the depositor; ? = inconclusive; · = no result shown. Unless noted, calls come from the whole dose curve; as a rule, active = well fitted curve in the direction sought with a large enough effect; inconclusive = small, poorly fitted or top-dose-only effect, or another doubt; inactive = no such curve, though single readings can be large; an effect the other way counts as inactive or inconclusive.
SMILES,KCNH2 3.1 block,KCNH2 WT inh,EPAC2 antag,EPAC1 ag,EPAC2 agonist,EPAC1 antagonist
CN1C(=O)C(C)(C)N(C(=O)c2cccc([N+](=O)[O-])c2)c2ccccc21,-100*,0,-1%,10%,3%,-17%
CCOc1ccc(NC(=O)OCCN2CCN(CCc3ccccc3)C(C)C2)cc1 (stereo not given),-96*,-3,8%,-3%,11%,2%
Nc1ncnc2c1nc(Br)n2[C@@H]1O[C@@H]2COP(=O)(O)O[C@H]2[C@H]1O,-5,6,2.5µM*,11µM*,?,1.3µM*
Cn1c(=O)c(C#N)c(-c2ccc(F)cc2)c2cc(C(=O)c3cc(Cl)cc(Cl)c3O)cnc21,16,-3,50µM*,-2%,-3%,?
CCC(C)c1ccccc1N1CC(C(=O)Nc2cc(S(=O)(=O)N3CCOCC3)ccc2OC)CC1=O (stereo not given),-5,7,1%,-8%,8%,-2%
COC(=O)[C@]12CCCCC=C1N(CCc1ccc(OC)c(OC)c1)C(=O)[C@H](CC(=O)NCC1CCCCC1)C2,·,·,-7%,-8%,19%,-21%
CC1(C(=O)NCc2ccccc2)CCC(=O)N1CCCn1ccnc1 (stereo not given),·,·,-4%,3%,3%,-2%
O=C(CN1CCN(c2ncc(C(F)(F)F)cc2Cl)CC1)N1CCN(c2ncc(C(F)(F)F)cc2Cl)CC1,-35,-38,-28%,-3%,-3%,-3%
O=C(O)CCC(=O)N1CCc2c([nH]c3ccccc23)C1C(F)(F)F (stereo not given),-85*,-2,1%,10%,9%,-3%
Cc1cccc(Cn2cc(/C=C/[N+](=O)[O-])c3ccccc32)c1,-14,-8,29%,15%,?,16%
COc1cccc(CNC(=O)c2cc3c(cc2Cl)N2CCCCCC2=NS3(=O)=O)c1,2,-4,9%,-5%,4%,-15%
CCOC(=O)C1(Cc2ccccc2C(F)(F)F)CCN(C(C)CCn2cccn2)CC1 (stereo not given),-85*,-15,-6%,-10%,-8%,-13%
CCOC(=O)/C(=C(/C)N)C1CC(=O)NC1=O (stereo not given),-4,-3,2%,4%,-1%,12%
CCN=c1scc(C)n1/N=C/c1cc(Br)c(O)c(Br)c1,6,-6,-14%,-5%,-2%,?
O=C(COC(=O)CCS(=O)(=O)c1ccccc1)Nc1ccc(N2CCCCC2)cc1,-7,-8,0%,-7%,4%,4%
C=CCOc1ccccc1CN1CCCCCC1,-4,35,3%,1%,-5%,-13%
CCCn1c(N)c(C(=O)CN(C)CC(=O)Nc2cc(C)ccc2C)c(=O)[nH]c1=O,-70*,-2,-5%,-2%,7%,-12%
Cc1cc(C)n(-c2ccc([N+](=O)[O-])cc2)n1,-107*,5,0%,-1%,3%,-1%
OC(c1cccnc1)c1nc(-c2cccc(F)c2)cs1 (stereo not given),·,·,1%,-3%,5%,-4%
CC(C)(C)CNC(=O)c1cccc2c1C(=O)c1ccc(N3CCCC3)cc1S2(=O)=O,1,-20,18%,?,26%,36%
O=C(CN1C(=O)CCC1=O)Nc1nc(-c2ccc3ccccc3c2)cs1,-1,-10,3%,11%,1%,2%
NC(=O)CSc1nnc(-c2cccs2)n1Cc1ccco1,8,-3,-3%,12%,6%,9%
COc1cccc(S(=O)(=O)Nc2ccc3c(c2)C(=O)N(C)C[C@H](OC)[C@H](C)CN[C@@H](C)CO3)c1,·,·,-10%,-2%,5%,8%
c1ccc(C[C@H]2CN=C(Nc3ccccc3)N2CCC2CCCC2)cc1,-94*,18,8%,-2%,9%,0%
